In the supplement of paper PMC12067093, “Discovery and optimisation of a covalent ligand for TRIM25 and its application to targeted protein ubiquitination” (Chemical Science, 2025):
The full data set covers some 21,000 targets. This sample favours those with the largest changes.

Compound: Cc1cc(ccc1-c1ccccc1)C(=O)N1CCCN(CC1)C(=O)CCl [compound 10]
Assay: probe-labelled cysteine peptide fold change vs DMSO (competition) (log2 fold change); higher = less target engagement (more negative = stronger competition)
Details: THP-1, incubation time: 4 h
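Also: competitive profiling in live THP-1 cells: cysteine peptides tagged with an iodoacetamide desthiobiotin (IA-DTB) probe, intensity after compound treatment relative to DMSO-treated cells.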

Sequence of UniProt P50479 (P50479 whole entry, looked up): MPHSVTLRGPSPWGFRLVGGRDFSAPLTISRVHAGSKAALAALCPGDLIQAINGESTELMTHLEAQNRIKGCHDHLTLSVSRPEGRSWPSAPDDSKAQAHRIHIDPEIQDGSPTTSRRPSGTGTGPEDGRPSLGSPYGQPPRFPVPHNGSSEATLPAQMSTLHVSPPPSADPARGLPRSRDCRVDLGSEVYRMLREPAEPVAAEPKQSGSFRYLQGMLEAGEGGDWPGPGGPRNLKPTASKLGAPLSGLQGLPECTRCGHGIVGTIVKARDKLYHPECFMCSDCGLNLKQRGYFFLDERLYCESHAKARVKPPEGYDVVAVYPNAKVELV
Sequence of UniProt Q5JVF3 (Q5JVF3 whole entry, looked up): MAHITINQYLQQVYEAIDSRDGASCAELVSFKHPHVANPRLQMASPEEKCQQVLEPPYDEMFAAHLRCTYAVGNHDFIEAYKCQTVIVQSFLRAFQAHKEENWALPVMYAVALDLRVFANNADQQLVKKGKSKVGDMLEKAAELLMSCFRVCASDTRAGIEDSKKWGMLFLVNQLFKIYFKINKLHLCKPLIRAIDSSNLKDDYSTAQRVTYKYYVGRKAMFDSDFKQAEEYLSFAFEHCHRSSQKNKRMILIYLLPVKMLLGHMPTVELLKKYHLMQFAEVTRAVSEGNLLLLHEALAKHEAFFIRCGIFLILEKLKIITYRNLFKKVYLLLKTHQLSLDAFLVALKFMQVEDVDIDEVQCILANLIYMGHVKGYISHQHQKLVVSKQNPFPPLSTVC
Sequence of UniProt P00558 (P00558 whole entry, looked up): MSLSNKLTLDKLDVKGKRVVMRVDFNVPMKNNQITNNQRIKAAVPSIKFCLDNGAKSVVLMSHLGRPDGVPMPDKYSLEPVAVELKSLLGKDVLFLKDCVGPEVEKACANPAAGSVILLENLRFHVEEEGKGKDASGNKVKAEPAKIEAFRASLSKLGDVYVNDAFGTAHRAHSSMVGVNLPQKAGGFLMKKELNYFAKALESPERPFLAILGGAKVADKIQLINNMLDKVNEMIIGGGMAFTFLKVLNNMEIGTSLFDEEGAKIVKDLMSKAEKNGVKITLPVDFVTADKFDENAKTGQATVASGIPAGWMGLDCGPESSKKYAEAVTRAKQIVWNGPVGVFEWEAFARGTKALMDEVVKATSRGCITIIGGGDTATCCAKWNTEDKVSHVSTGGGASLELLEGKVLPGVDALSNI
Sequence of UniProt P05165 (P05165 whole entry, looked up): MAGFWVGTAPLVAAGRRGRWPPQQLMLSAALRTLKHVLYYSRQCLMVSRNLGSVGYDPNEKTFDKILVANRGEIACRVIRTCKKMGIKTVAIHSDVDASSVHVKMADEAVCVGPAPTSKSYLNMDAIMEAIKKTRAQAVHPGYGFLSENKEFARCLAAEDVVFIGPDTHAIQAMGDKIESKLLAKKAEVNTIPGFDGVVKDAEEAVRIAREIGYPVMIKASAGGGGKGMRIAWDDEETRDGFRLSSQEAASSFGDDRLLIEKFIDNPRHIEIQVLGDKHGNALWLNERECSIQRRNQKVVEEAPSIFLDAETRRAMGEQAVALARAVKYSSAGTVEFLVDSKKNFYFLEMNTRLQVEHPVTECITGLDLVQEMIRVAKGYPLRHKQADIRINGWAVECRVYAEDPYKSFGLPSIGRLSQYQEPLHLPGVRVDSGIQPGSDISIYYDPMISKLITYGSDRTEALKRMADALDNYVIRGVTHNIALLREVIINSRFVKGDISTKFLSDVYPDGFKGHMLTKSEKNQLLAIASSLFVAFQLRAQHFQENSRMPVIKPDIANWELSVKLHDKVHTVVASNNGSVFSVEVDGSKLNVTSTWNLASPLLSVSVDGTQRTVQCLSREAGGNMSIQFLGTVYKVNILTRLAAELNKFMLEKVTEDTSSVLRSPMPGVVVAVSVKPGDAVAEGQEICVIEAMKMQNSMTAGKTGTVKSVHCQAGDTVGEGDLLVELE
Sequence of UniProt Q15084 (Q15084 whole entry, looked up): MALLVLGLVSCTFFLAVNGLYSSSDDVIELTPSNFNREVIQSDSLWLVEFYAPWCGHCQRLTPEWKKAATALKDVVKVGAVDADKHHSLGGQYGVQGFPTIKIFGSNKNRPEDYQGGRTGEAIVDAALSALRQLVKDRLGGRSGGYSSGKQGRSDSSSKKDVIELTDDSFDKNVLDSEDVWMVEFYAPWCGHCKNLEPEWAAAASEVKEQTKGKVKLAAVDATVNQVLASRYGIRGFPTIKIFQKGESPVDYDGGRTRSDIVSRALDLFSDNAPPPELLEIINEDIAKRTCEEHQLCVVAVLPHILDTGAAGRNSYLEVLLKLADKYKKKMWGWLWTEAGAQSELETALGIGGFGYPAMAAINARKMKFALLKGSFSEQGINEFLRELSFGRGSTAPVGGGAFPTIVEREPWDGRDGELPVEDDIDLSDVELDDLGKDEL
Sequence of UniProt P30101 (P30101 whole entry, looked up): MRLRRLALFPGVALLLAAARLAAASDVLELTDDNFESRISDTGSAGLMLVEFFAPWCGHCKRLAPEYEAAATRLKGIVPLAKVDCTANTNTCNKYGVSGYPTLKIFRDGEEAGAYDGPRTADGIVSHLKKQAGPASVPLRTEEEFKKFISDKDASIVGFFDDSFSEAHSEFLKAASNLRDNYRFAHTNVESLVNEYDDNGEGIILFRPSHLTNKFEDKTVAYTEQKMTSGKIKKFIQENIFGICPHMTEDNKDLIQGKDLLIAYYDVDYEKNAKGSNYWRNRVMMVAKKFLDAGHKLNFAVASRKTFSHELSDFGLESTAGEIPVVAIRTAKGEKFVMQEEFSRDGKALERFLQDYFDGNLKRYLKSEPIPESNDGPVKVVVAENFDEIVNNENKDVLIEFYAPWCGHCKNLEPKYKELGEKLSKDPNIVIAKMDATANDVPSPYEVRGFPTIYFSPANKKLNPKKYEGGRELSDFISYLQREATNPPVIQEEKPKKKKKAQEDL
Sequence of UniProt Q8IYS1 (Q8IYS1 whole entry, looked up): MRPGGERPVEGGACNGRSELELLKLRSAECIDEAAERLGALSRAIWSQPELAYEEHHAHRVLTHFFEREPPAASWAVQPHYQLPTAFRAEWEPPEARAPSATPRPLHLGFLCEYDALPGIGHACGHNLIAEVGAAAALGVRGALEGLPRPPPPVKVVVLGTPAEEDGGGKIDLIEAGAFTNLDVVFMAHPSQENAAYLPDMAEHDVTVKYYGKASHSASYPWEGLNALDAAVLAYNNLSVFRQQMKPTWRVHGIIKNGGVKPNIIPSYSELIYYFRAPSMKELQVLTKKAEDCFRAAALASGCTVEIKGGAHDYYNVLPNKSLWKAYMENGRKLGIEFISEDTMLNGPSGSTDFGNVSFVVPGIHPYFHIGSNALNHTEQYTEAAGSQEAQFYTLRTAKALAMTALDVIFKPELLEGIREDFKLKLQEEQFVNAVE
Sequence of UniProt Q8WUM4 (Q8WUM4 whole entry, looked up): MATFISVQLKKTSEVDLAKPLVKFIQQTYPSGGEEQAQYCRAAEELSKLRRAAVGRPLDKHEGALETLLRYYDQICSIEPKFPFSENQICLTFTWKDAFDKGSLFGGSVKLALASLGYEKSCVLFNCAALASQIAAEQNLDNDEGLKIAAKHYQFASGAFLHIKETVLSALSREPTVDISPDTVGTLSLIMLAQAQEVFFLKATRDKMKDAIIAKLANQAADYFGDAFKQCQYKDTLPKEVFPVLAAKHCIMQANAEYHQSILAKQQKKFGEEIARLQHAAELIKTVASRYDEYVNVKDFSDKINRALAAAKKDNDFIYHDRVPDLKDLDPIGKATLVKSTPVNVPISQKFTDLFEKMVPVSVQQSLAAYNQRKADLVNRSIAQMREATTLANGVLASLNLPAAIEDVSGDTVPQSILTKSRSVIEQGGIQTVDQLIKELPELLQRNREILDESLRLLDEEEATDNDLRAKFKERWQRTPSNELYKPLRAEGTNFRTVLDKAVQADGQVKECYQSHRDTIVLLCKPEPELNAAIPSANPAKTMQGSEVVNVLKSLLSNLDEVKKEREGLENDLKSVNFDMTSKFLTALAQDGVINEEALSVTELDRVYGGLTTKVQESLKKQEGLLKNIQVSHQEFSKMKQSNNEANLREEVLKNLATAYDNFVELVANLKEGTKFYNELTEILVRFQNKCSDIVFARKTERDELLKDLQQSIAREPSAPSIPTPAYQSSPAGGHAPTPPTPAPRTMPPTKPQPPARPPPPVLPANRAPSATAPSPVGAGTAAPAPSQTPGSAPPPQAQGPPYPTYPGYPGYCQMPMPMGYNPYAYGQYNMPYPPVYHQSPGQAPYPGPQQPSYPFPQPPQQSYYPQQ
Sequence of UniProt Q15365 (Q15365 whole entry, looked up): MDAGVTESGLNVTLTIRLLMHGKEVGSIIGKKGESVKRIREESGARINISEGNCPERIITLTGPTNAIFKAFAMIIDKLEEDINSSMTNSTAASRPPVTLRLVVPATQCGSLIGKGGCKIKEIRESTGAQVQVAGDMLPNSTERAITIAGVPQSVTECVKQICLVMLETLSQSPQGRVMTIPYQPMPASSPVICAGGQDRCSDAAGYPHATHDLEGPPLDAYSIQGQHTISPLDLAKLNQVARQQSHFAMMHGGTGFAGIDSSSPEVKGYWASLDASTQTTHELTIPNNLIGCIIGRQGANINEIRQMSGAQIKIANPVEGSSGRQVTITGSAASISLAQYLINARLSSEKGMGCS
Sequence of UniProt Q9NY27 (Q9NY27 whole entry, looked up): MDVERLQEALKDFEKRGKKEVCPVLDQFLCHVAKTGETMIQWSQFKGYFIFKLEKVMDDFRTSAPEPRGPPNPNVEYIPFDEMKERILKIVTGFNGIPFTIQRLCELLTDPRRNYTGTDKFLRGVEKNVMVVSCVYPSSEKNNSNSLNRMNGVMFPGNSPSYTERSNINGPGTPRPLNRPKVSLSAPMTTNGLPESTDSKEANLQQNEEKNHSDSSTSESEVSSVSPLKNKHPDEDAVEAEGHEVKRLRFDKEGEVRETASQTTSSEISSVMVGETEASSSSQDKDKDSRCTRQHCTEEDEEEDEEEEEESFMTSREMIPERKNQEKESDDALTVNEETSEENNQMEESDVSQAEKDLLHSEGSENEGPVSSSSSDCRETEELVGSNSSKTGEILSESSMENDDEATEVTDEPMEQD

Target	probe-labelled cysteine peptide fold change (10 µM)	probe-labelled cysteine peptide fold change (50 µM)
PKN3_Q6P5Z2_131_QGAENMTHTCASGTPK (UniProt Q6P5Z2)	-0.00333	-0.199
PPP4C_P60510_130_QITQVYGFYDECLRK<|>PPP2CB_P62714_133_QITQVYGFYDECLRK<|>PPP2CA_P67775_133_QITQVYGFYDECLRK (UniProt P67775+P62714+P60510)	0.0312	-0.109
PGK1_P00558_367+379_GCITIIGGGDTATCCAK (UniProt P00558)	0.296	-0.173
PDIA3_P30101_85+92_VDCTANTNTCNK (UniProt P30101)	-0.107	-0.048
PML_P29590_140+143_ESADFWCFECEQLLCAK (UniProt P29590)	0.0944	-0.116
PDIA4_P13667_555+558_DVLIEFYAPWCGHCK<|>PDIA3_P30101_406+409_DVLIEFYAPWCGHCK (UniProt P30101+P13667)	-0.251	-1.15
PM20D2_Q8IYS1_14_MRPGGERPVEGGACNGR (UniProt Q8IYS1)	-0.16	-0.608
PCCA_P05165_398_INGWAVECR (UniProt P05165)	0.181	0.357
POLK_Q9UBT6_545_SIIGFLQAGNQALSATECTLEK (UniProt Q9UBT6)	-0.695	-0.377
PCBP2_Q15366_158_AITIAGIPQSIIECVK (UniProt Q15366)	0.149	-0.0185
PCCB_P05166_291_DFFNYLPLSSQDPAPVRECHDPSDR (UniProt P05166)	-0.474	-0.454
PEX6_Q13608_564_HLLLNEDPLNSCPPLMVVATTSR (UniProt Q13608)	0.0661	0.052
PGGT1B_P53609_162_ALQLEDGSFCAVPEGSENDMR (UniProt P53609)	-0.0186	-0.573
POFUT1_Q9H488_249_NACAMLK (UniProt Q9H488)	-0.308	-0.164
PPP1CC_P36873_140_IYGFYDECKR<|>PPP1CA_P62140_140_IYGFYDECKR (UniProt P62140+P36873)	0.0922	0.0296
PLCB3_Q01970_360_CVELDVWK (UniProt Q01970)	0.0505	-0.317
PREX1_Q8TCU6_1173_DSYSECNSNR (UniProt Q8TCU6)	0.634	1.39
PDIA4_P13667_555_DVLIEFYAPWCGHCK<|>PDIA3_P30101_406_DVLIEFYAPWCGHCK (UniProt P30101+P13667)	-0.287	-1.09

Target	probe-labelled cysteine peptide fold change (10 µM)	probe-labelled cysteine peptide fold change (50 µM)
PLEKHF2_Q9H8W4_219_ICDFCYDLLSAGDMATCQPAR (UniProt Q9H8W4)	-0.498	-0.228
POLR2K_P53803_22_QQPMIYICGECHTENEIK (UniProt P53803)	-0.0834	-0.286
PINX1_Q96BK5_94_NNHLGLGATINNEDNWIAHQDDFNQLLAELNTCHGQETTDSSDKK (UniProt Q96BK5)	0.15	0.124
PHF5A_Q7RTV0_46_ICDECNYGSYQGR (UniProt Q7RTV0)	-0.00469	-0.327
PPP4R2_Q9NY27_30_EVCPVLDQFLCHVAK (UniProt Q9NY27)	0.0564	-0.311
PDLIM4_P50479_258_CGHGIVGTIVK (UniProt P50479)	-0.0847	-0.546
PLEK_P08567_295_GCVVTSVESNSNGR (UniProt P08567)	-0.14	-0.138
PLXNB2_O15031_1504+1506_GQPCSCWPRPDSVVLEWRPGSTAQILSDLDLTSQR (UniProt O15031)	-0.0809	-0.762
PPP6C_O00743_129_QITQVYGFYDECQTK (UniProt O00743)	0.0334	0.309
PDIA6_Q15084_291_RTCEEHQLCVVAVLPHILDTGAAGR (UniProt Q15084)	0.0625	-0.132
PCBP1_Q15365_158_AITIAGVPQSVTECVK (UniProt Q15365)	0.332	-0.0314
PDCD6IP_Q8WUM4_691_CSDIVFAR (UniProt Q8WUM4)	-0.00307	-0.0695
PPWD1_Q96BP3_287_AYPTSVCFSPDGK (UniProt Q96BP3)	0.0829	0.156
PCID2_Q5JVF3_152_VCASDTR (UniProt Q5JVF3)	0.19	0.0189
PPP2R5A_Q15172_72_DATSNEQQELFCQK (UniProt Q15172)	0.0287	-0.096
PPM1E_Q8WY54_307_QEMFPHDPAEALCR (UniProt Q8WY54)	-0.144	-0.28
PPP2R2D_Q66LE6_245_SFNIVDIKPANMEELTEVITAAEFHPHQCNVFVYSSSK (UniProt Q66LE6)	-0.00789	-0.502
